Of roughly 8,800 targets only a part is listed; those with a hit were picked by preference. About 0.5% of all pairs of compound and target were hits. A number with no mark means an inactive call.

Sequence of UniProt Q8N1S5 (Q8N1S5 whole entry, looked up): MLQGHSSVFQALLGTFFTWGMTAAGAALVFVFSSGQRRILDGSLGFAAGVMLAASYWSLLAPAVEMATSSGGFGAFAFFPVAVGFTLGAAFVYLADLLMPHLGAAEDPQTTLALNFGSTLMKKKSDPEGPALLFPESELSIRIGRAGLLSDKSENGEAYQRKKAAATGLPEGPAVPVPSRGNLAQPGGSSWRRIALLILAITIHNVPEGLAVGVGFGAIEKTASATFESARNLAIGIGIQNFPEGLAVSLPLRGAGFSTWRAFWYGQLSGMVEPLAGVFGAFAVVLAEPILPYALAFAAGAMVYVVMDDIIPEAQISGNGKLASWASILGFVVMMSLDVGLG
Sequence of UniProt Q9H668 (Q9H668 whole entry, looked up): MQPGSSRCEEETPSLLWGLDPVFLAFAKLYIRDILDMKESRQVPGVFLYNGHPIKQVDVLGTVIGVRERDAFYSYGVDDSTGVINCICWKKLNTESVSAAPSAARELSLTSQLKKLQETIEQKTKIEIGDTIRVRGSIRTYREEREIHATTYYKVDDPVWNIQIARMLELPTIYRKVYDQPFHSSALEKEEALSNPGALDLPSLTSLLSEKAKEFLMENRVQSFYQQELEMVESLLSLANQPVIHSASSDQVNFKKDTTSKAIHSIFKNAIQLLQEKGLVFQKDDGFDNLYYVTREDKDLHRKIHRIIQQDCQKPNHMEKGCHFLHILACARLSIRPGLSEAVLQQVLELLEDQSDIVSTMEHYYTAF
Sequence of UniProt Q9BWW4 (Q9BWW4 whole entry, looked up): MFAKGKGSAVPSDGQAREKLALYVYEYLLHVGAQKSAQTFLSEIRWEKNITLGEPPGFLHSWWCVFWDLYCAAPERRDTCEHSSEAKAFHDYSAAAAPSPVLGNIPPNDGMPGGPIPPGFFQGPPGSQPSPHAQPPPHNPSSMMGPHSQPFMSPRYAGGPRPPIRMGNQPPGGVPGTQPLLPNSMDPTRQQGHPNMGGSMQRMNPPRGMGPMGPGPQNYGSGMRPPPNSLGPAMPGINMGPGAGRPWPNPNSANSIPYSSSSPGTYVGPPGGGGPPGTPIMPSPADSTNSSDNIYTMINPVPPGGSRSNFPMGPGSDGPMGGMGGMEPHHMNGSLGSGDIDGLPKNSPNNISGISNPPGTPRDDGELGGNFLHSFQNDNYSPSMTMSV
Sequence of UniProt O95149 (O95149 whole entry, looked up): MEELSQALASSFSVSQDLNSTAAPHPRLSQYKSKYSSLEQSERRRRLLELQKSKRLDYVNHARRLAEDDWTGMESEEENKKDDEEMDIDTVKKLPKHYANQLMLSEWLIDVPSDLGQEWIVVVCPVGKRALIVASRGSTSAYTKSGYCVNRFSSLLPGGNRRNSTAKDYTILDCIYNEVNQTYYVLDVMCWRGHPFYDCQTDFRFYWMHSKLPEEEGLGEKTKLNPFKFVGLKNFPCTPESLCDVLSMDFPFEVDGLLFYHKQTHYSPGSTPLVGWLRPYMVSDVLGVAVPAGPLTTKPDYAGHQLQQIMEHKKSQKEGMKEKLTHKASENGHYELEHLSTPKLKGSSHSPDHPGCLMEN
Sequence of UniProt O60225 (O60225 whole entry, looked up): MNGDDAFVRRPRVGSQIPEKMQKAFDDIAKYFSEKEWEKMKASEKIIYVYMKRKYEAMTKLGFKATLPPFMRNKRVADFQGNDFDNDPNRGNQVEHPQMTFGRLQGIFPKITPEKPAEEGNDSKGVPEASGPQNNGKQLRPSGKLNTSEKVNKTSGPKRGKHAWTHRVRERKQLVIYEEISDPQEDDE
Sequence of UniProt Q96DW6 (Q96DW6 whole entry, looked up): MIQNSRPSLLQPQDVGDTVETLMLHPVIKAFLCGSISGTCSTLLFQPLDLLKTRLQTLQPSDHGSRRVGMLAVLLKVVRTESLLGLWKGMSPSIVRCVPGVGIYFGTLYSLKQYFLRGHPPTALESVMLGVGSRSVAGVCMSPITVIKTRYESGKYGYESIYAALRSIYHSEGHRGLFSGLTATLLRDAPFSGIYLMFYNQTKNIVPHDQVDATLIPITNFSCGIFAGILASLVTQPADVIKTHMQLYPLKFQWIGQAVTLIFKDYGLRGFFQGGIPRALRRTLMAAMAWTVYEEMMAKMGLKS
Sequence of UniProt P35711 (P35711 whole entry, looked up): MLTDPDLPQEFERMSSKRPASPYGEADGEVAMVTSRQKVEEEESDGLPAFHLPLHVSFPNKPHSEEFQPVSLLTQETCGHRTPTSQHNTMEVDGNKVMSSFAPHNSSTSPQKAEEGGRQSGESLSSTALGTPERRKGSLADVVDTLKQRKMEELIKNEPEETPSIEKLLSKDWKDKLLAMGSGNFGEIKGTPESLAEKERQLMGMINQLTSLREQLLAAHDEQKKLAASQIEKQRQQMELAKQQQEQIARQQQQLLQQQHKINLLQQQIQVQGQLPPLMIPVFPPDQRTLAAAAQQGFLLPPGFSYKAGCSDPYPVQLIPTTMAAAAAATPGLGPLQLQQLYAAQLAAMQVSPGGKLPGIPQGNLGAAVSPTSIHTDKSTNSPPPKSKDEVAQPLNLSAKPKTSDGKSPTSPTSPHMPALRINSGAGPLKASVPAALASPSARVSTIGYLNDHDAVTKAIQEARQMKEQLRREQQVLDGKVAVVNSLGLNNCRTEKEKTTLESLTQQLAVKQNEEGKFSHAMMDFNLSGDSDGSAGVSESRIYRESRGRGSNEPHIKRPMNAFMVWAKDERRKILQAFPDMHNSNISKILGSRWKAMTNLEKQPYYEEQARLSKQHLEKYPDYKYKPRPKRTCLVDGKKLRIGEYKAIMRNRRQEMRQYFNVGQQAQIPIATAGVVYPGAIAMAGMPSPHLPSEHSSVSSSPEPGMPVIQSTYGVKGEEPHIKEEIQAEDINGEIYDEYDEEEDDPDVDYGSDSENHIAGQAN
Sequence of UniProt Q9BXP5 (Q9BXP5 whole entry, looked up): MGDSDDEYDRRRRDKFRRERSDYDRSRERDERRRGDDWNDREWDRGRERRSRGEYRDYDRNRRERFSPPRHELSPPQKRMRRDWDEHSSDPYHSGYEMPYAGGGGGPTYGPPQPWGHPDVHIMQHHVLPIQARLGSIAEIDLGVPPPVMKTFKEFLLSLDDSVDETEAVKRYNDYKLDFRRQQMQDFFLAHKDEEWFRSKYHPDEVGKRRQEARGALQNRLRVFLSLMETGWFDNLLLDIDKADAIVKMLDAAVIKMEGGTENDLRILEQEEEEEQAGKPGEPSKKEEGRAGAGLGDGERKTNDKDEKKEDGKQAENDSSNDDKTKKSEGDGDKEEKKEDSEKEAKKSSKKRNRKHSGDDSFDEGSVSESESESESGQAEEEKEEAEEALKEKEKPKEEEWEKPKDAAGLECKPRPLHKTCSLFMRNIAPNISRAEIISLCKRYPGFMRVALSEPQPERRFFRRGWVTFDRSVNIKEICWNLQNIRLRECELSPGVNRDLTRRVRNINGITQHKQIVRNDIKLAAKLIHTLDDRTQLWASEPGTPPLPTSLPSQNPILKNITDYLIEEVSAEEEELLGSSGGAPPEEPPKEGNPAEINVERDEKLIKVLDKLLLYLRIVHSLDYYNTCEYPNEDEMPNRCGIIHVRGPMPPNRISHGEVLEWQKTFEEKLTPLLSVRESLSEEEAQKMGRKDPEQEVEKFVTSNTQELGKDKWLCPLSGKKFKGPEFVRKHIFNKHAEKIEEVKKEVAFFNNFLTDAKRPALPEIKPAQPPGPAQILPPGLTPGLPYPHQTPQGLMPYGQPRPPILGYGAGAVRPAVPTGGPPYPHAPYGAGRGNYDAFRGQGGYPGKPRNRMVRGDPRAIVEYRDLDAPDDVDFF
Sequence of UniProt O60504 (O60504 whole entry, looked up): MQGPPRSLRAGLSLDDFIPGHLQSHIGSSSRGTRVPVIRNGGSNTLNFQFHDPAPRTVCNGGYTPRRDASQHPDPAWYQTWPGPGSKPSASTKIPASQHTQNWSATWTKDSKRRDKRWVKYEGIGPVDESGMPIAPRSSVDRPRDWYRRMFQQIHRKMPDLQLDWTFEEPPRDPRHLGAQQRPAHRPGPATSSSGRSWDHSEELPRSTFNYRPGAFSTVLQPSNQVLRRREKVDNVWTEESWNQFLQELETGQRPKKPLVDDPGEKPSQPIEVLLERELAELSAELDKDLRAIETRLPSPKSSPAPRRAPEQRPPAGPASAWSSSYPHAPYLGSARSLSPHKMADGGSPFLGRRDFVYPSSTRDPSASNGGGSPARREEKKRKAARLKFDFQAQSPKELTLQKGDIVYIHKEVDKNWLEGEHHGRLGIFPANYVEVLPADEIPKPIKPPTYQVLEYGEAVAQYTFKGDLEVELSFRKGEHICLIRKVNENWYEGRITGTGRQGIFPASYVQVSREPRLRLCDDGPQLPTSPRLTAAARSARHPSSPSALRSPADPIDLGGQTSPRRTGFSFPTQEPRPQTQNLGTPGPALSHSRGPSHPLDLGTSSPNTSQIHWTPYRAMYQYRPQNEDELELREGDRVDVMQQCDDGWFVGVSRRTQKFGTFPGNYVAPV
Sequence of UniProt B2RUZ4 (B2RUZ4 whole entry, looked up): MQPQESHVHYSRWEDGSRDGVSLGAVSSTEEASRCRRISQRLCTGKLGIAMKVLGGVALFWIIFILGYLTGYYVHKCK
Sequence of UniProt P10124 (P10124 whole entry, looked up): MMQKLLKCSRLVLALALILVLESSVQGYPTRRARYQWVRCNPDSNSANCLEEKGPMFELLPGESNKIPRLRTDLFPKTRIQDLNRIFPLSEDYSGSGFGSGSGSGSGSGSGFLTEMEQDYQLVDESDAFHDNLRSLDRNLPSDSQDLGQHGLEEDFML
Sequence of UniProt Q13242 (Q13242 whole entry, looked up): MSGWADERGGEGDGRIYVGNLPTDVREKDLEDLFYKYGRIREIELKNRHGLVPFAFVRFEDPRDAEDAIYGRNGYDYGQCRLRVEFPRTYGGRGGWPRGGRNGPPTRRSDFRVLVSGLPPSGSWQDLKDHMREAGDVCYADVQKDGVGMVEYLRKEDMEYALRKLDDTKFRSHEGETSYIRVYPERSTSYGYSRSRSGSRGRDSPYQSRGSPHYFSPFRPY
Sequence of UniProt Q96EX1 (Q96EX1 whole entry, looked up): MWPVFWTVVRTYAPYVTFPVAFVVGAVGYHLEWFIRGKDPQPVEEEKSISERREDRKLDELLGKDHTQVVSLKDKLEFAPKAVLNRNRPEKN

Compound in one test: CC[C@@H]1C(=O)N(C)c2cnc(Nc3ccc(C(=O)NC4CCN(C)CC4)cc3OC)nc2N1C1CCCC1
Put plainly: log2 fold change, soluble protein after heating vs DMSO (PISA); higher = thermal stabilisation; K562 lysate, 10 uM; active = over 0.2 and 3.5 SD of the protein, either way, in both replicates (recomputed). The gist of the method:
(§1)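 Following dounce homogenisation of K562 pellets in PBS pH 7.4 with 1 mM MgCl2, crude extract at 1 mg/mL protein was incubated for 30 min with 10 μM compound. Aliquots were then heated for 3 min over 48°C-58°C and pooled, NP-40 was added to 0.5% at 4°C, and soluble protein was recovered as the supernatant at 21,000xg for 90 min. Channel-sum-equalised TMTpro 16plex LC-MS/MS quantified this protein. Each value, from duplicates, is a log-two fold change in thermal stability relative to solvent controls.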
With SORBS3 (UniProt O60504), the log2 fold change is 0.034.
Same read-out and setting: under SF3B6 (UniProt Q9Y3B4) stands 0.027; under TAF1B (UniProt Q53T94), -0.212.
Same read-out and setting: the result for SH3GL1 (UniProt Q99961) reads 0.044; that for SLC25A38 (UniProt Q96DW6), 0.209; that for SLC30A6 isoform 2 (UniProt Q6NXT4), 0.105.
On the same count and under the same terms, under SMYD3 (UniProt Q9H7B4) stands -0.137; under SSBP3 (UniProt Q9BWW4), -0.001; under SNRPD2 (UniProt P62316), 0.058.
SNUPN (UniProt O95149): the log2 fold change is -0.082.
On the same count and under the same terms, under SLC39A11 (UniProt Q8N1S5) stands 0.067; under STN1 (UniProt Q9H668), -0.071; under SRSF9 (UniProt Q13242), -0.05.
Still for that read-out and setting: the result for SMIM12 (UniProt Q96EX1) reads 0.129; that for SZT2 (UniProt Q5T011), 0.293; that for STMN3 (UniProt Q9NZ72), 0.096.
On the same count and under the same terms, under SLC25A44 (UniProt Q96H78) stands 0.002.
Regarding SYNE2 isoform 2 (UniProt Q8WXH0), the log2 fold change is 0.004.
Still for that read-out and setting: under SPPL2A (UniProt Q8TCT8) stands -0.016; under SURF2 (UniProt Q15527), 0.049; under SPC25 (UniProt Q9HBM1), 0.006.
On the same count and under the same terms, under SMC1B isoform 3 (UniProt Q8NDV3) stands -0.073.
Still for that read-out and setting: under TARBP1 (UniProt Q13395) stands 0.025.
Take SSX5 isoform 2 (UniProt O60225): the log2 fold change is -0.188.
The same measure, in the same setting: under SRRT (UniProt Q9BXP5) stands -0.039; under SMIM1 (UniProt B2RUZ4), -0.108; under SOX5 (UniProt P35711), 0.176.
For the target SUZ12 (UniProt Q15022), the log2 fold change was 0.024.
The same measure, in the same setting: the result for SRGN (UniProt P10124) reads 0.059.

Compound in the next test: CC[C@@H]1C(=O)N(C)c2cnc(Nc3ccc(C(=O)N[C@H]4CC[C@H](N5CCN(CC6CC6)CC5)CC4)cc3OC)nc2N1C(C)C [volasertib]
The description is as above. The gist of the method: as §1
Take SORBS3 (UniProt O60504): the log2 fold change is -0.129.
Same read-out and setting: under SF3B6 (UniProt Q9Y3B4) stands 0.014.
The same measure, in the same setting: the result for TAF1B (UniProt Q53T94) reads -0.057; that for SH3GL1 (UniProt Q99961), -0.004.
With SLC25A38 (UniProt Q96DW6), the log2 fold change is 0.012.
On the same count and under the same terms, under SLC30A6 isoform 2 (UniProt Q6NXT4) stands 0.001; under SMYD3 (UniProt Q9H7B4), -0.051.
As for SIX5 (UniProt Q8N196), the log2 fold change is -0.046.
Same read-out and setting: the result for SSBP3 (UniProt Q9BWW4) reads 0.008; that for SNRPD2 (UniProt P62316), 0.033; that for SNUPN (UniProt O95149), 0.04.
On the same count and under the same terms, the result for SLC39A11 (UniProt Q8N1S5) reads 0.011; that for STN1 (UniProt Q9H668), -0.068; that for SRSF9 (UniProt Q13242), -0.029.
On to SMIM12 (UniProt Q96EX1), for which the log2 fold change is -0.004.
Same read-out and setting: the result for SZT2 (UniProt Q5T011) reads -0.095; that for STMN3 (UniProt Q9NZ72), 0.002.
The same measure, in the same setting: the result for SLC25A44 (UniProt Q96H78) reads 0.06.
The same measure, in the same setting: under SYNE2 isoform 2 (UniProt Q8WXH0) stands 0.065; under STK3 isoform 2 (UniProt Q13188), -0.047; under SPPL2A (UniProt Q8TCT8), 0.011.
As to SURF2 (UniProt Q15527), the log2 fold change was 0.002.
Same read-out and setting: the result for SPC25 (UniProt Q9HBM1) reads -0.019; that for SH3BP2 isoform 4 (UniProt P78314), -0.052.
The same measure, in the same setting: under SMC1B isoform 3 (UniProt Q8NDV3) stands 0.024; under TARBP1 (UniProt Q13395), -0.032; under SSX5 isoform 2 (UniProt O60225), 0.013.
On to SRRT (UniProt Q9BXP5), for which the log2 fold change was -0.08.
Regarding SMIM1 (UniProt B2RUZ4), the log2 fold change was 0.026.
With SOX5 (UniProt P35711), the log2 fold change was -0.034.
On the same count and under the same terms, the result for SYK (UniProt P43405) reads 0.027.
Same read-out and setting: the result for SUZ12 (UniProt Q15022) reads -0.001; that for SRGN (UniProt P10124), -0.086.

Values taken from the supplement of paper PMC10849652.
